Measured values published in the supplement of paper PMC11732987, “Enantioselective OTUD7B fragment discovery through chemoproteomics screening and high-throughput optimisation” (Communications Chemistry, 2025).

What was measured:
Test in all cases: log2 ratio of Biotin-Ahx-Ub-VS probe labelling (fragment/DMSO); higher = less target engagement (more negative = stronger competition), active = hit call of the paper (q ≤ 0.05, log2 ratio ≤ -1)
Settings in all cases: compound concentration: 200 uM; treatment time: 3 h
USP34 = USP34 (UniProt Q70CQ2)
Sequence of USP34 (Q70CQ2 whole entry, the tested form may be a part): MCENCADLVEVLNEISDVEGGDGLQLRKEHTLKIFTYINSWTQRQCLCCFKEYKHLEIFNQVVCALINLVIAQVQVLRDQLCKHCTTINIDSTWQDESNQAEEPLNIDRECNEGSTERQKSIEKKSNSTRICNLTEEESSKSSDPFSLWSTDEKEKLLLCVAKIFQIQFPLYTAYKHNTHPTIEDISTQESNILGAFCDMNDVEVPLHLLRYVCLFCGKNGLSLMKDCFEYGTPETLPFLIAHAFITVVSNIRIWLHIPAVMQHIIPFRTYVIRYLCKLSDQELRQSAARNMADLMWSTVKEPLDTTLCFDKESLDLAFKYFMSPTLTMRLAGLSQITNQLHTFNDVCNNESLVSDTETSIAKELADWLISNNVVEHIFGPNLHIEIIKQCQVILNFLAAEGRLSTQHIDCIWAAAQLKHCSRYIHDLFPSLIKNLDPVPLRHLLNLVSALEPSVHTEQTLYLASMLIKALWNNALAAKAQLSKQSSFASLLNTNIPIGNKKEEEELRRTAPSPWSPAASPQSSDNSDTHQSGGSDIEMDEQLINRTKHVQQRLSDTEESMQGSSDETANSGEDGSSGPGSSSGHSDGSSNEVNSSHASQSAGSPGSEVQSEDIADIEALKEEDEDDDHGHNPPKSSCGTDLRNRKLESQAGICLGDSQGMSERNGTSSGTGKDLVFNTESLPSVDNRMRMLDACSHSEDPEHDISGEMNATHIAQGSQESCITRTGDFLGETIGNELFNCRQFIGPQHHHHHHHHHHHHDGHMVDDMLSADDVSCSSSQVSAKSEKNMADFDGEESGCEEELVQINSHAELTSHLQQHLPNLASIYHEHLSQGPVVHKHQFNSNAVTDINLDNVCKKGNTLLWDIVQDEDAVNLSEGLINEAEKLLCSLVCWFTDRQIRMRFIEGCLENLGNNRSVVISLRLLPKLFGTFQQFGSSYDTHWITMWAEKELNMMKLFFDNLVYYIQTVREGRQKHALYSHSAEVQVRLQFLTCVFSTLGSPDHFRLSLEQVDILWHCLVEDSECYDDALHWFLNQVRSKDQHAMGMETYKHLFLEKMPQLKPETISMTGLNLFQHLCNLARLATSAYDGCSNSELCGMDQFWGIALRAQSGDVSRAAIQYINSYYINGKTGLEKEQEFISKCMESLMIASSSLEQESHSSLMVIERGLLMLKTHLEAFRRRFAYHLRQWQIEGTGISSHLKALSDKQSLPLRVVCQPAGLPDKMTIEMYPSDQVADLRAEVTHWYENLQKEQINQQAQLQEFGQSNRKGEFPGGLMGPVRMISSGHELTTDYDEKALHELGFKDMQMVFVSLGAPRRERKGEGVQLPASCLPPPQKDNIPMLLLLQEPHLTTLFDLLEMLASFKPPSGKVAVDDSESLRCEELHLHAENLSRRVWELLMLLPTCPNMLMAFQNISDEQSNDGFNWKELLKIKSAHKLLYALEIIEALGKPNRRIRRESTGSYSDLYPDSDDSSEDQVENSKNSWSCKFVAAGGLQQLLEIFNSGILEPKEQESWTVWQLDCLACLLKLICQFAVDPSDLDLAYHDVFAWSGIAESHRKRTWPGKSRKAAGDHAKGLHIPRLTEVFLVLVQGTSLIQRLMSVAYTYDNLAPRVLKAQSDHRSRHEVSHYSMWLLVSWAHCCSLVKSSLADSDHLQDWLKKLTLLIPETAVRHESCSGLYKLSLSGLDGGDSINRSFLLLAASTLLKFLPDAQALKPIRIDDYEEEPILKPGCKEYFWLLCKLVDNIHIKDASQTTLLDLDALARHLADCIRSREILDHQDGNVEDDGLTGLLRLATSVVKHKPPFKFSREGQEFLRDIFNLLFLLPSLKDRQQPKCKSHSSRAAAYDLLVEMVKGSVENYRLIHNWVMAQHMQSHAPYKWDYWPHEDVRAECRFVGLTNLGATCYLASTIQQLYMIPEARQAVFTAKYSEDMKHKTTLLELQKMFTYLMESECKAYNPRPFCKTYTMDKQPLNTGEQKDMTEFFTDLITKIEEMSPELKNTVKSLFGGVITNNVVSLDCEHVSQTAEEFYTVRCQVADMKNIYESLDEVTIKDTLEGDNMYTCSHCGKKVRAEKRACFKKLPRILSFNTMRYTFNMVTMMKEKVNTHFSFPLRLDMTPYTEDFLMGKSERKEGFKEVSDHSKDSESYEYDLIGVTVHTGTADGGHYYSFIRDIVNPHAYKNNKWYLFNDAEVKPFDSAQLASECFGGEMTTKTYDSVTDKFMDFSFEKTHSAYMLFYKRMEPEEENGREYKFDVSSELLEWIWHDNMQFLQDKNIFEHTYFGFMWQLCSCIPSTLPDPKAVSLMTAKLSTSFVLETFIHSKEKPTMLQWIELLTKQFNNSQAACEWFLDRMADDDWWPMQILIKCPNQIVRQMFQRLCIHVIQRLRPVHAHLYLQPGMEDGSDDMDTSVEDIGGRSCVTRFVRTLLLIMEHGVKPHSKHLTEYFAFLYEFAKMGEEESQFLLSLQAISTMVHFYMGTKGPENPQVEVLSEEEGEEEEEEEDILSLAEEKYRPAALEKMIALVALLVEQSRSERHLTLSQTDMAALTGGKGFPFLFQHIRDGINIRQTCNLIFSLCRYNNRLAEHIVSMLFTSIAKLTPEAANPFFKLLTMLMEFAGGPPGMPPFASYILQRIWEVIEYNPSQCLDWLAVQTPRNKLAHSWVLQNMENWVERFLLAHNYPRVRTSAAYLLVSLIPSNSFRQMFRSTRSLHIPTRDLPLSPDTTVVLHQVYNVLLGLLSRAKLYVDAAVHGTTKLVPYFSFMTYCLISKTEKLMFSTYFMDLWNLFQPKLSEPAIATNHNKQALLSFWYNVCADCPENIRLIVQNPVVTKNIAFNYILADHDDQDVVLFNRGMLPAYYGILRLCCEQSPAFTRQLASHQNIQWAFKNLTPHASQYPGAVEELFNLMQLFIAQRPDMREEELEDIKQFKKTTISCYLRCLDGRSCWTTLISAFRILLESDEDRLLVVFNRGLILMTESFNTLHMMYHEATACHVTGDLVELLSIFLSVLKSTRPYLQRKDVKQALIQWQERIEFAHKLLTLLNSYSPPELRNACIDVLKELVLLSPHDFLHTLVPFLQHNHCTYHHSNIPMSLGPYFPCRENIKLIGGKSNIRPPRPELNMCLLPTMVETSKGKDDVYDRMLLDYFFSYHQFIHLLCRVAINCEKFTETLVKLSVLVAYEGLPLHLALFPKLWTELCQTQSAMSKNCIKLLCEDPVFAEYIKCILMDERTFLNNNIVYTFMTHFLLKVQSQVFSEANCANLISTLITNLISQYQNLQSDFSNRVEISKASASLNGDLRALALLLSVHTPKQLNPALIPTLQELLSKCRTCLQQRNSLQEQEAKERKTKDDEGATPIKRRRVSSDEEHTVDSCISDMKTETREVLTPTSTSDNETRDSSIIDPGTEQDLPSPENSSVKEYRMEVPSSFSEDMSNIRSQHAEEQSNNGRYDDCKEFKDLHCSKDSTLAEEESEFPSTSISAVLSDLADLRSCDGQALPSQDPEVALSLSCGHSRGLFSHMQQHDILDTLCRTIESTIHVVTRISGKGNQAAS
How it was run: (§1)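 Labelled DUBs were enriched with NeutrAvidin, digested with LysC and trypsin, and run by diaPASEF LC-MS/MS. The labelling used Biotin-Ahx-Ub-VS at 0.5 µM final for 1 h on HEK293T lysate (495 µg per sample) previously treated in triplicate with fragment at 200 µM or vehicle for 3 h. Values are average log2 fragment/vehicle ratios by unpaired t-test on global-median-normalised Spectronaut quantities of proteins with ≥2 unique peptides.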

USP36 = target: T1, USP36 (UniProt Q9P275)
T1 sequence (whole entry): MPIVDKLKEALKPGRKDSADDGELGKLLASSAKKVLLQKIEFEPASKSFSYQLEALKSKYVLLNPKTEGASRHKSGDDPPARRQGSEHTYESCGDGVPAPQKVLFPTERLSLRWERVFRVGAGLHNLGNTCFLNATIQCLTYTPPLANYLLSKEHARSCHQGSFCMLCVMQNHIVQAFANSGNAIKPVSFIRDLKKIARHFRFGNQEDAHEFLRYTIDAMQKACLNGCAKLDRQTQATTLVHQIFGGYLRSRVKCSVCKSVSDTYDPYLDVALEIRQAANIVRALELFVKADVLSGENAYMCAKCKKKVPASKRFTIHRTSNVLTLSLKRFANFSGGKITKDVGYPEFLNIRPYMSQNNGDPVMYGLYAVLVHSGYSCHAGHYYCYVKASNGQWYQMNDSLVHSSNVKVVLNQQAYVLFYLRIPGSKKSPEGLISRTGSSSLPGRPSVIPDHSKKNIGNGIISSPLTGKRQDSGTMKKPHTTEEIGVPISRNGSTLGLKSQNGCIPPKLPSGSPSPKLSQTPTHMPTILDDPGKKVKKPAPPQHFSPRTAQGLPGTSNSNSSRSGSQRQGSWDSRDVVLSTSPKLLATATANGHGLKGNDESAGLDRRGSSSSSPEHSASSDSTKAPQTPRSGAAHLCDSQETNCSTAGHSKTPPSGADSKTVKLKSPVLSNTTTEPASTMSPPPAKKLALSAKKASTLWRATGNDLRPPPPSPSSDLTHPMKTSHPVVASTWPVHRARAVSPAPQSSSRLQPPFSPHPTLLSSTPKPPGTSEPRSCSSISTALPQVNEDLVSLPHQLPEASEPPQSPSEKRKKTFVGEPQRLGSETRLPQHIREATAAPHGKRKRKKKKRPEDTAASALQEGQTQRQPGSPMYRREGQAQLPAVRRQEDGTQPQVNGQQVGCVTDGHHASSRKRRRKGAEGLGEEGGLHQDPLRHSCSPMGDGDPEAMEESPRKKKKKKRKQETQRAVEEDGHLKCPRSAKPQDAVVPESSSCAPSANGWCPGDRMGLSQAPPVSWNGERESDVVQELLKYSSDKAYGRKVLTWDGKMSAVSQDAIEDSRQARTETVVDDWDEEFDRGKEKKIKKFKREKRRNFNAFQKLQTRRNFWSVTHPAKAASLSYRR
How it was run: as §1

USP38 = target: T2, USP38 (UniProt Q8NB14)
T2 sequence (whole entry): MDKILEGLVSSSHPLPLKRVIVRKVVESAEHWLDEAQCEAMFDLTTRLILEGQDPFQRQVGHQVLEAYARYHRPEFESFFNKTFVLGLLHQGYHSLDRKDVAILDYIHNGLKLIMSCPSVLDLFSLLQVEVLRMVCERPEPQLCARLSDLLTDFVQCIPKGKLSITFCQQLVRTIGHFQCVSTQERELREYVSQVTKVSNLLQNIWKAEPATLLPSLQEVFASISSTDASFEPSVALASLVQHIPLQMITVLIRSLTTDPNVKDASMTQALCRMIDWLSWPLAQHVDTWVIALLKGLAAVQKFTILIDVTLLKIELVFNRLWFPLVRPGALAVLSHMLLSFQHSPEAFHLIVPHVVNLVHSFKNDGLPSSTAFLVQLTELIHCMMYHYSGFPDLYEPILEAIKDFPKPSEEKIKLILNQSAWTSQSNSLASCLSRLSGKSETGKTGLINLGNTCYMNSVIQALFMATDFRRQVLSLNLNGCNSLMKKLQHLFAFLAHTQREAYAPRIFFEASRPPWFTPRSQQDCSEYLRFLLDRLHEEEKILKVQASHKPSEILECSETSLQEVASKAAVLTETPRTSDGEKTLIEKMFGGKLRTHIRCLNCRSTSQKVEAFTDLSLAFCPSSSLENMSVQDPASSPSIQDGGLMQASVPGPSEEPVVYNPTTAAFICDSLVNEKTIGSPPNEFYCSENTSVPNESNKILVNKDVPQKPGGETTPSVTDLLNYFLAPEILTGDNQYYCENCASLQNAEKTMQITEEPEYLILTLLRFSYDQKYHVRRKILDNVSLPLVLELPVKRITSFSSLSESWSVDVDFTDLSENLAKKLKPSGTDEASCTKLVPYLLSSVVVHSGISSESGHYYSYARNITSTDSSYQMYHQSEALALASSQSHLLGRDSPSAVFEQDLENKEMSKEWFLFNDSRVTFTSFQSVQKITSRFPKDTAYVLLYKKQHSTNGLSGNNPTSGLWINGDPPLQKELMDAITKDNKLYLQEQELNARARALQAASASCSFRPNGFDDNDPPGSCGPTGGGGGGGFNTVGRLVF
How it was run: as §1

USP39 = target: T3, USP39 (UniProt Q53GS9)
T3 sequence (whole entry): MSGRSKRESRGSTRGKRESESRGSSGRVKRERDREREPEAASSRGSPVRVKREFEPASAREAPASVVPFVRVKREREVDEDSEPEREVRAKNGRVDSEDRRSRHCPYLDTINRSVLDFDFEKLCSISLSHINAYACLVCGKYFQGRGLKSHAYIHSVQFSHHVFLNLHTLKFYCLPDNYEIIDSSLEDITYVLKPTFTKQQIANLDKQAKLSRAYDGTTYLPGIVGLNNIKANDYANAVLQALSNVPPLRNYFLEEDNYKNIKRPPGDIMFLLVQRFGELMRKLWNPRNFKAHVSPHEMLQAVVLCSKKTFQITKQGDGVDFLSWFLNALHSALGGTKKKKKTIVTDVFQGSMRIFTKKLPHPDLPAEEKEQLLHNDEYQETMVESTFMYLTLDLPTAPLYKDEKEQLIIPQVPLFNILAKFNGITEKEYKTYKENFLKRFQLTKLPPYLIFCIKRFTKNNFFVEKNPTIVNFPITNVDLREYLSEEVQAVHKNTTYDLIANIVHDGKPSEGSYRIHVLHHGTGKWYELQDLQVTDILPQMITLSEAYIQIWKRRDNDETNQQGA
How it was run: as §1

USP4 = target: T4, USP4 (UniProt Q13107)
T4 sequence (whole entry): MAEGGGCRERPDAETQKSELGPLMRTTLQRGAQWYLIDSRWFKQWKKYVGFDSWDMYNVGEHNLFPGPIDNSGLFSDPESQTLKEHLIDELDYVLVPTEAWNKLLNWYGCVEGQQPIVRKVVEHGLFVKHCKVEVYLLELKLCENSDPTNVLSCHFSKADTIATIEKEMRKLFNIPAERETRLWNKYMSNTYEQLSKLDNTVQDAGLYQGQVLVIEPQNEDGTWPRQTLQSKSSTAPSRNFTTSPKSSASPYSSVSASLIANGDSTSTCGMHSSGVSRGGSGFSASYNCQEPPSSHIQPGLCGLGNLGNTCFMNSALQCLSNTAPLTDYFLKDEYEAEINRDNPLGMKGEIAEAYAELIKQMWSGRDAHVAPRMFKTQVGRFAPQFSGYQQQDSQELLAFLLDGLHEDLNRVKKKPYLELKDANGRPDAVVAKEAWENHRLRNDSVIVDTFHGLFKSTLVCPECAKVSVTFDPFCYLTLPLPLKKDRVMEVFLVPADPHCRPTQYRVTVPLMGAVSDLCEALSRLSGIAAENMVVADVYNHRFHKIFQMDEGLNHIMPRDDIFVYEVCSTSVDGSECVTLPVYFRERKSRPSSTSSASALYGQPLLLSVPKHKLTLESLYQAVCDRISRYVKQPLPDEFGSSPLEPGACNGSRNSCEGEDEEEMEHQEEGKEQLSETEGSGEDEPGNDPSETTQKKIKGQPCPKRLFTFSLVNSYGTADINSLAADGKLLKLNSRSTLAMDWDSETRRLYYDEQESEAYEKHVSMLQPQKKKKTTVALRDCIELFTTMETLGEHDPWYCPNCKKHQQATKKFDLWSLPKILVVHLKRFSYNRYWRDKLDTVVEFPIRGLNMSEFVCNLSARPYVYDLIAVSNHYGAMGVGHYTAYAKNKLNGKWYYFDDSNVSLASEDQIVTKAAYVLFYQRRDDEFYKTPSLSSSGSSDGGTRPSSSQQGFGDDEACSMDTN
How it was run: as §1

Measured: log2 ratio of Biotin-Ahx-Ub-VS probe labelling

O=C(CCl)NC1CCOc2ccccc21 (stereo not given)
inactive: USP34 -0.539 | USP36 -0.388 | USP38 -0.738 | USP39 -0.0973 | USP4 -0.674
